Screening data: PubChem BioAssay, National Center for Advancing Translational Sciences (NCATS)
Compounds with a hit are over-represented: about 3% of the library has one in this group of screens.
p53null 39C tox – qHTS Screen for Compounds that Selectively Target Cancer Cells with p53 Mutations: Cytotoxicity of p53 Null Cells at the Nonpermissive Temperature; H1299 p53-null (neo) cells, 39C, ATPlite viability, 24 h; Potency, µM (doses to about 46.1 µM), without a hit: at the highest dose activity, negative = cell killing, hits mostly cytotoxic; 55,000 tested, 0.97% active;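 further: potency means the concentration at half of the fitted maximal effect; 0% = DMSO only and -100% = full killing by 100 µM tamoxifen; nearly all actives have a fitted effect of over 50% in size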
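Concentration-response (up to 46 uM) was run for 24 h at the nonpermissive 39C on H1299-p53A138V or H1299-neo cells. ATP content was measured with ATPlite luminescence. AC50 values were Hill-modeled after normalizing between DMSO and 100 uM tamoxifen killing.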
S16 viability – Cell viability qHTS assay in S16 Pmp22-F2sN cells; AID 1508642, 2021; 43,000 tested, 0.48% active; Potency, µM (doses to about 57.5 µM), for the others: top-dose activity change, negative = cytotoxicity, hits mostly cytotoxic; S16 Pmp22-F2sN Schwann cells viability, CellTiter-Glo, 24 h; further: potency means the concentration at half of the fitted maximal effect; on the % scale 0 is the no-effect control and ±100 the full control effect; nearly all actives have a fitted effect of over 65% in size
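Rat S16 Schwann reporter line, 24 h treatment with library compounds delivered at 23 nL per well. Cell viability by CellTiter-Glo luminescence.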
PMP22 txn prim – Cell-based coincidence reporter assay to measure PMP22 gene transcription in S16 Pmp22-F2sN cells - Primary screen. S16 Pmp22-F2sN Schwann cells (luciferase reporters placed in the Pmp22 gene), FLuc/NLuc coincidence luminescence, 24 h. Potency, µM (doses to about 57.5 µM), for the others: at the top dose activity change, negative = inhibition, hits mostly inhibitors. 43,000 tested, 2% active; active means clear falling dose curves in both reporters; inconclusive means both reporters move, but less clearly or upward; inactive means either reporter flat; the % is the NLuc reporter signal; further: potency means the concentration at half of the fitted maximal effect; on the % scale 0 is the no-effect control and ±100 the full control effect
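Transcriptional readout in edited S16(c9) cells: two luciferases reported from the Pmp22 locus, measured in turn after 24 h compound incubation.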
p53null 32C tox – qHTS Screen for Compounds that Selectively Target Cancer Cells with p53 Mutations: Cytotoxicity of p53 Null Cells at the Permissive Temperature; H1299-neo p53 null cells, ATP luminescence, 24 h, 32C; 55,000 tested, 0.62% active; Potency, µM (top dose mostly 46.1 µM), inactives show top-dose activity change, negative = cytotoxicity, actives largely listed as cytotoxic; AID 903, 2007;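 further: potency means the concentration at half of the fitted maximal effect; 0% = DMSO only and -100% = full killing by 100 µM tamoxifen; nearly all actives have a fitted effect of over 55% in size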
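Cells lacking p53 (H1299-neo) are plated at 600 per well and allowed to settle overnight at 37C. Test compounds (up to 46 uM) are added and held 24 hours at 32C, then ATP is quantified by luminescence.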
mTORC1 inh – Acumen qHTS Assay for Inhibitors of the mTORC1 Signaling Pathway in MEF (Tsc2-/-, p53-/-) Cells: Sytravon. Tsc2-/- p53-/- MEF, phospho-rpS6 immunofluorescence/PI, 24 h. Potency, µM (top dose mostly 38.3 µM), for the others: top-dose activity change, negative = inhibition, most hits filed as inhibitors. 44,000 tested, 0.78% active. AID 493208, 2011;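 further: potency means the concentration at half of the fitted maximal effect; plate controls were DMSO for no effect and rapamycin for full effect; nearly all actives have a fitted effect of over 50% in size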
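Tsc2-/-, p53-/- mouse embryonic fibroblasts (empty-vector line) exposed to compound 24 hrs at 37 C, fixed, immunostained for phospho-rpS6 and counterstained with propidium iodide. Acumen laser scanning gives % positive cells from Alexa 488/PI ratio, thresholded using 7.5 nM rapamycin; PI count gives viability.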
SKOV3 invasion – Primary qHTS assay for Inhibitors of ovarian cancer metastasis using an organotypic tumor microenvironment (TME) model; SKOV3ip1-GFP adhesion/invasion on 3D omental model, fluorescence; Potency, µM (doses to about 45.8 µM), inactives show at the highest dose activity change, negative = inhibition, most hits filed as inhibitors; 46,000 tested, 0.1% active; AID 1963576, 2024;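 further: potency means the concentration at half of the fitted maximal effect; plate controls were DMSO wells for no effect and tomatine positive control wells for full effect; nearly all actives have a fitted effect of over 65% in size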
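A 3D layer of primary human omental fibroblasts, mesothelial cells, fibronectin and collagen I, grown 48 hr, received SKOV3ip1-GFP cells in serum-free medium plus compounds at 0.36-46 umol/L. After 2 hr RT and 16 hr 37 C, fixed adherent GFP cells were counted; normalized to DMSO and tomatine.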
NLuc saturating – Biochemical NLuc saturation counterscreen for small molecule modulators of PMP22 gene expression - Nano-Glo assay; shares compounds with PMP22 txn prim; Secreted NLuc enzyme (filtered S16 cell medium), Nano-Glo luminescence; Potency, µM (highest dose often 57.5 µM), for the others: top-dose activity change, negative = inhibition, hits mostly inhibitors; 690 tested, 4% active; AID 1508638, 2021; further: potency means the concentration at half of the fitted maximal effect; on the % scale 0 is the no-effect control and ±100 the full control effect
NLuc Km counter – Biochemical coelenterazine-based NLuc counterscreen for small molecule modulators of PMP22 gene expression - Km assay | shares compounds with PMP22 txn prim | secreted NLuc enzyme, coelenterazine luminescence, Km conditions | Potency, µM (series often up to 57.5 µM), for the others: at the highest dose activity change, negative = inhibition, most hits filed as inhibitors | 690 tested, 5% active | AID 1508639, 2021; further: potency means the concentration at half of the fitted maximal effect; on the % scale 0 is the no-effect control and ±100 the full control effect
FLuc counter – Biochemical FLuc counterscreen for small molecule modulators of PMP22 gene expression; shares compounds with PMP22 txn prim; purified P. pyralis FLuc, luminescence, 10 min; Potency, µM (highest dose often 57.5 µM), without a hit: top-dose activity, negative = inhibition, actives largely listed as inhibitors; 690 tested, under 10 active; AID 1508640, 2021; further: % of control where 0% means no effect
Target sequence (P08659 whole entry, looked up): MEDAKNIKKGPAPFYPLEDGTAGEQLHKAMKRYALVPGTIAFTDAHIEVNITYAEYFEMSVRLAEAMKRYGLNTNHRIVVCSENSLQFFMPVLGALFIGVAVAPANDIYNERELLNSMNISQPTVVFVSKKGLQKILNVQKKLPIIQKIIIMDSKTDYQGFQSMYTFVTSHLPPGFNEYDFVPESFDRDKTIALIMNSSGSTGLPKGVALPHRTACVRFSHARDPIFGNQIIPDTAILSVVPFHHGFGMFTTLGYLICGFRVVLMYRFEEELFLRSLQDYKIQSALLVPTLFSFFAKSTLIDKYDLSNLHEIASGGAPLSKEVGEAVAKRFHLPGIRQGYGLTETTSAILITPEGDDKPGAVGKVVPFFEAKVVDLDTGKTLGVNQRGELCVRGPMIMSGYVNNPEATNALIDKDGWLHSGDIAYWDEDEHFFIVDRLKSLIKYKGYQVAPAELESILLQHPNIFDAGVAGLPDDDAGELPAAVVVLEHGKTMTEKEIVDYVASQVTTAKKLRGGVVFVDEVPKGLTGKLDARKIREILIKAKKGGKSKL
S16 F2sN tox cnf – Cell viability qHTS assay in S16 Pmp22-F2sN cells - Confirmatory screen | shares compounds with PMP22 txn prim | AID 1508641, 2021 | S16 Schwann cells viability, CellTiter-Glo ATP luminescence, 24 h | 690 tested, 7% active | Potency, µM (doses to about 57.5 µM), for inactives: at the top dose activity change, negative = viability loss, hits mostly cytotoxic; further: potency means the concentration at half of the fitted maximal effect; on the % scale 0 is the no-effect control and ±100 the full control effect
PMP22 txn cnf – Cell-based coincidence reporter assay to measure PMP22 gene transcription in S16 Pmp22-F2sN cells - Confirmatory screen; shares compounds with PMP22 txn prim; S16 Schwann cells Pmp22-F2sN, dual luciferase, 24 h; Potency, µM (titrated, usually from 57.5 µM), inactives show top-dose activity change, negative = inhibition, hits mostly inhibitors; 690 tested, 22% active; active means clear falling dose curves in both reporters; inconclusive means both reporters move, but less clearly or upward; inactive means either reporter flat; the % is the FLuc reporter signal; further: potency means the concentration at half of the fitted maximal effect
PMP22 HiBiT cnf – Cell-based HiBiT reporter assay to measure PMP22 protein expression in S16 Pmp22-HiBiT cells - Confirmatory screen. shares compounds with PMP22 txn prim. S16 Schwann cells Pmp22-HiBiT, luminescence, 48 h. Potency, µM (highest dose often 27.9 µM), without a hit: at the top dose activity change, negative = inhibition, usual class: inhibitors. 95 tested, under 10 active
An asterisk follows results filed as active; i = inactive; ? = inconclusive; nt = not tested or not shown. Unless noted, the call rests on the fitted dose curve; in most records, active means well fitted curve in the direction sought with a large enough effect; inconclusive means small, poorly fitted or top-dose-only effect, or another doubt; inactive means no such curve, though single readings can be large; an effect the other way counts as inactive or inconclusive.

SMILES	p53null 39C tox	S16 viability	PMP22 txn prim	p53null 32C tox	mTORC1 inh	SKOV3 invasion	NLuc saturating	NLuc Km counter	FLuc counter	S16 F2sN tox cnf	PMP22 txn cnf	others
CCOc1ccccc1NC(=O)c1cnn2c(C(F)F)cc(-c3ccccc3)nc12	-7.2%	24.7%	11.3µM*	19.8%	-18.3%	3.9%	-6.3%	2.3%	2.2%	16.5%	?
Cc1cc(Nc2nc(N[C@@H](C)c3ccc(F)cc3)c(C#N)cc2F)n[nH]1	nt	nt	nt	nt	nt	5.8%	nt	nt	nt	nt	nt
Oc1ccccc1CNc1cnc2ccccc2c1	-12.6%	nt	nt	-3.7%	nt	nt	nt	nt	nt	nt	nt
CCCN(C(=O)Cn1nc(Cc2ccncc2)c2ccccc2c1=O)c1ccccc1C	2.5%	21.8%	13.4µM*	-0.8%	-9.8%	i	?	?	-3.0%	8.4%	?
Cc1ccccc1Cn1c(=O)n(CC2CCC(C(=O)N3CCOCC3)CC2)c(=O)c2sccc21 (configuration not stated)	2.9%	-8.4%	11.9µM*	6.2%	-0.1%	4.1%	-8.3%	5.6%	1.9%	-2.2%	-24.4%
